Test results reported in PubChem BioAssay AID1159580 (chemical genetic matrix, 2015).
About 2,000 (36%) of roughly 5,500 compounds were called active. Another 18% or so got no clear call; they are omitted. No stated cut-off is given here; in the data, active means normalized growth mostly below about 0.91 (no sharp cut-off); inconclusive means no clear call, values can overlap the other calls; inactive means mostly above about 0.92. Some of the results follow.

Assay: chemical genetic growth profiling, strain panel (AID 1159580);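 further: tested at 20 µM; growth read once vehicle control cultures reached saturation at 30 °C; 1 = growth at the plate median or of vehicle wells; lower values mean less growth of the strain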
Details: growth OD

Measured: normalized growth

COc1cc(O)c2c(=O)c(O)c(-c3ccc(O)c(O)c3)oc2c1
inactive: S. cerevisiae deletion strains, locus YJR075W, strain HOC1, active compounds read low 0.987 | S. cerevisiae deletion strains, locus YKL009W, strain mrt4, active compounds read low 1.02 | S. cerevisiae deletion strains, locus YKL068W, active compounds read low 1 | S. cerevisiae deletion strains, locus YKL085W, strain MDH1 (second series), active compounds read low 0.994 | S. cerevisiae deletion strains, locus YKL085W, strain MDH1, active compounds read low 0.994 | S. cerevisiae deletion strains, locus YKL190W, strain CNB1, active compounds read low 0.997 | S. cerevisiae deletion strains, locus YKR001C, strain vps1, active compounds read low 0.996 | S. cerevisiae deletion strains, locus YKR026C, strain gcn3, active compounds read low 0.945 | S. cerevisiae deletion strains, locus YKR091W, strain srl3, active compounds read low 0.961 | S. cerevisiae deletion strains, locus YLL026W, active compounds read low 0.934 | S. cerevisiae deletion strains, locus YLL041C, strain sdh2, active compounds read low 0.928 | S. cerevisiae deletion strains, locus YLR039C, strain RIC1, active compounds read low 0.785 | S. cerevisiae deletion strains, locus YLR102C, strain apc9, active compounds read low 1.02 | S. cerevisiae deletion strains, locus YLR262C, strain YPT6, active compounds read low 0.91 | S. cerevisiae deletion strains, locus YLR268W, strain sec22, active compounds read low 0.968 | S. cerevisiae deletion strains, locus YLR330W, strain CHS5, active compounds read low 0.99 | S. cerevisiae deletion strains, locus YLR342W, strain FKS1 (second series), active compounds read low 0.898 | S. cerevisiae deletion strains, locus YLR371W, strain rom2, active compounds read low 0.962 | S. cerevisiae deletion strains, locus YLR384C, strain iki3, active compounds read low 0.936 | S. cerevisiae deletion strains, locus YLR418C, strain cdc73, active compounds read low 0.957 | S. cerevisiae deletion strains, locus YML032C, strain rad52, active compounds read low 1.02 | S. cerevisiae deletion strains, locus YML124C, strain tub3, active compounds read low 1.02 | S. cerevisiae deletion strains, locus YMR078C, strain ctf18, active compounds read low 1.02 | S. cerevisiae deletion strains, locus YMR125W, strain sto1, active compounds read low 1 | S. cerevisiae deletion strains, locus YMR129W, active compounds read low 0.927 | S. cerevisiae deletion strains, locus YMR223W, strain ubp8, active compounds read low 1 | S. cerevisiae deletion strains, locus YMR307W, strain GAS1, active compounds read low 0.768 | S. cerevisiae deletion strains, locus YNL067W, strain RPL9B, active compounds read low 0.953 | S. cerevisiae deletion strains, locus YNL071W, strain lat1, active compounds read low 0.919 | S. cerevisiae deletion strains, locus YNL128W, strain TEP1, active compounds read low 0.935 | S. cerevisiae deletion strains, locus YNL233W, strain BNI4, active compounds read low 0.894 | S. cerevisiae deletion strains, locus YNL248C, strain rpa49, active compounds read low 0.889 | S. cerevisiae deletion strains, locus YNL250W, strain rad50, active compounds read low 0.986 | S. cerevisiae deletion strains, locus YNL271C, strain bni1, active compounds read low 0.998 | S. cerevisiae deletion strains, locus YNL298W, strain CLA4, active compounds read low 1.01 | S. cerevisiae deletion strains, locus YNL307C, strain MCK1, active compounds read low 1.02 | S. cerevisiae deletion strains, locus YNL322C, strain KRE1 (second series), active compounds read low 0.967 | S. cerevisiae deletion strains, locus YNL322C, strain KRE1, active compounds read low 0.952 | S. cerevisiae deletion strains, locus YNR049C, strain mso1, active compounds read low 0.947 | S. cerevisiae deletion strains, locus YNR052C, strain pop2, active compounds read low 0.991 | S. cerevisiae deletion strains, locus YOL006C, strain TOP1, active compounds read low 0.624 | S. cerevisiae deletion strains, locus YOL012C, strain htz1 0.669 | S. cerevisiae deletion strains, locus YOL147C, strain pex11, active compounds read low 1.01 | S. cerevisiae deletion strains, locus YOR061W, strain CKA2, active compounds read low 0.934 | S. cerevisiae deletion strains, locus YOR069W, strain VPS5, active compounds read low 0.966 | S. cerevisiae deletion strains, locus YOR136W, strain idh2, active compounds read low 1.01 | S. cerevisiae deletion strains, locus YOR144C, strain elg1, active compounds read low 1.02 | S. cerevisiae deletion strains, locus YOR184W, strain ser1, active compounds read low 0.993 | S. cerevisiae deletion strains, locus YOR316C, strain cot1, active compounds read low 1.05 | S. cerevisiae deletion strains, locus YPL241C, strain CIN2, active compounds read low 0.989 | S. cerevisiae deletion strains, locus YPR119W, strain clb2, active compounds read low 1.03 | S. cerevisiae deletion strains, locus YPR141C, strain kar3, active compounds read low 0.997 | S. cerevisiae deletion strains, locus YPR163C, strain tif3, active compounds read low 1.01 | S. cerevisiae deletion strains, locus YPR167C, strain met16, active compounds read low 1 | S. cerevisiae deletion strains, strain wtn01, active compounds read low 0.996 | S. cerevisiae strains, strain wild type, active compounds read low 0.929
active: S. cerevisiae deletion strains, locus YKL160W, strain elf1, active compounds read low 0.84 | S. cerevisiae deletion strains, locus YLL001W, strain dnm1, active compounds read low 0.782 | S. cerevisiae deletion strains, locus YLR027C, strain aat2, active compounds read low 0.843 | S. cerevisiae deletion strains, locus YLR058C, strain SHM2, active compounds read low 0.827 | S. cerevisiae deletion strains, locus YLR221C, strain rsa3, active compounds read low 0.779 | S. cerevisiae deletion strains, locus YLR258W, strain gsy2, active compounds read low 0.854 | S. cerevisiae deletion strains, locus YLR262C, strain YPT6 (second series), active compounds read low 0.565 | S. cerevisiae deletion strains, locus YLR320W, strain mms22, active compounds read low 0.758 | S. cerevisiae deletion strains, locus YLR342W, strain FKS1, active compounds read low 0.643 | S. cerevisiae deletion strains, locus YLR357W, strain rsc2, active compounds read low 0.678 | S. cerevisiae deletion strains, locus YLR370C, strain arc18, active compounds read low 0.813 | S. cerevisiae deletion strains, locus YML016C, strain PPZ1, active compounds read low 0.915 | S. cerevisiae deletion strains, locus YML120C, strain ndi1, active compounds read low 0.879 | S. cerevisiae deletion strains, locus YMR058W, strain fet3, active compounds read low 0.247 | S. cerevisiae deletion strains, locus YMR205C, strain PFK2, active compounds read low 0.658 | S. cerevisiae deletion strains, locus YMR231W, strain pep5, active compounds read low 0.874 | S. cerevisiae deletion strains, locus YNL209W, strain ssb2, active compounds read low 0.452 | S. cerevisiae deletion strains, locus YOR001W, strain rrp6, active compounds read low 0.845 | S. cerevisiae deletion strains, locus YOR070C, strain gyp1, active compounds read low 0.878 | S. cerevisiae deletion strains, locus YOR080W, strain dia2, active compounds read low 0.813 | S. cerevisiae deletion strains, locus YOR083W, strain WHI5, active compounds read low 0.749 | S. cerevisiae deletion strains, locus YOR106W, strain vam3, active compounds read low 0.407 | S. cerevisiae deletion strains, locus YOR265W, strain rbl2, active compounds read low 0.883 | S. cerevisiae deletion strains, locus YOR270C, strain vph1, active compounds read low 0.484 | S. cerevisiae deletion strains, locus YOR290C, strain snf2, active compounds read low 0.701 | S. cerevisiae deletion strains, locus YPL051W, strain arl3, active compounds read low 0.521 | S. cerevisiae deletion strains, locus YPL078C, strain atp4, active compounds read low 0.796 | S. cerevisiae deletion strains, locus YPL106C, strain sse1, active compounds read low 0.77 | S. cerevisiae deletion strains, locus YPL240C, strain hsp82, active compounds read low 0.83
